Assay outcomes as filed in PubChem.
NPC1 promoter act: activators of NPC1 promoter | Huh7 NPC1 promoter luciferase reporter, 24 h | Potency, µM (top dose mostly 9.22 µM), usual class: activators | actives 2.4% (n = 320,000); note: nearly all actives have a fitted effect of over 60% in size
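Readout is luciferase luminescence, reflecting NPC1 promoter activation in stably transfected Huh7 cells after 24 h compound exposure at 37 °C in reduced-serum medium with 10% FBS.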
Rab9 prom act: activators of Rab9 promoter. Huh7 Rab9 promoter-luciferase reporter, luminescence, 24 h. Potency, µM (highest dose often 9.22 µM), actives largely listed as activators. actives 2.8% (n = 320,000). AID 485297; note: nearly all actives have a fitted effect of over 60% in size
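Measured in stably transfected Huh7 cells bearing a Rab9 promoter–luciferase construct: 24 h compound treatment at 37 °C, followed by luminescence detection.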
FLuc modulator: firefly luciferase modulation, counter-screen for miR-21 project. Potency, µM (series often up to 57.5 µM), hits mostly inhibitors. actives 6.9% (n = 360,000). P08659. purified FLuc, Km substrates, luminescence inhibition; note: nearly all actives have a fitted effect of over 55% in size
Target sequence (P08659 whole entry, looked up): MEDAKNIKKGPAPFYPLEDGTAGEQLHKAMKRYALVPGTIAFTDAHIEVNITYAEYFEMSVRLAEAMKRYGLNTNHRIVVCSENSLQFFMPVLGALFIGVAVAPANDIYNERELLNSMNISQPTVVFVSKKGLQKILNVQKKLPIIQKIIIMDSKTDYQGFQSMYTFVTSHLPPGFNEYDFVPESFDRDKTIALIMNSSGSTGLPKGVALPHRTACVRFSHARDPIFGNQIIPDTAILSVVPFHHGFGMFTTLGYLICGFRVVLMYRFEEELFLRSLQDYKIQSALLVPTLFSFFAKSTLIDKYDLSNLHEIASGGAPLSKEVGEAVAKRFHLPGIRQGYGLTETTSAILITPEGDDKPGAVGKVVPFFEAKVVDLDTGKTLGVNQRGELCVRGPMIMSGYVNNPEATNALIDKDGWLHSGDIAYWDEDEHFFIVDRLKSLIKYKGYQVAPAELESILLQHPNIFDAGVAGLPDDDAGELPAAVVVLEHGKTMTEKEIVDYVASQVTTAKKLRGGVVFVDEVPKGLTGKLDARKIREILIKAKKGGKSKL
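Biochemical qHTS of compounds, final roughly 60 µM downward over six points, against 10 nM purified firefly luciferase using Km concentrations of substrates (10 uM D-luciferin, 10 uM ATP) in Tris acetate pH 7.5 buffer; luminescence output.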
SMN2 splice enh: enhancers of SMN2 splice variant expression; HEK293 SMN2-luciferase splicing reporter, luminescence, 30-36 h; AID 1458; Potency, µM (highest dose often 46.1 µM), actives largely listed as activators; actives 2.8% (n = 210,000); note: nearly all actives have a fitted effect of over 55% in size
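HEK293 cells carry an SMN2 […]–luciferase reporter in which exon 7 inclusion puts luciferase in frame. Cells were plated 10-12 h before compound addition, then incubated 30-36 h at 37C. ONE-Glo luminescence was read; sodium butyrate at 4.5 mM final served as control.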
ELG1 repair inh: blocks ELG1-dependent DNA repair in HEK293T cells | HEK293T ELG1-luciferase reporter, luminescence, 16 h; DNA damage induced by 5-fluorouridine | Potency, µM (highest dose often 46.1 µM), actives largely listed as inhibitors | actives 2.3% (n = 330,000) | AID 504467; note: nearly all actives have a fitted effect of over 55% in size
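Quantitative HTS, concentration-response format. 2,000 cells/well co-treated with 5-fluorouridine and compound, 16 hr in 5% CO2 at 37 °C; ONE-Glo luminescence read after 30 min.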
ELG1 genotox: genotoxicity induction in ELG1-luciferase HEK293T cells. HEK293T ELG1-luciferase reporter, luminescence, 16 h. Potency, µM (top dose mostly 46 µM), usual class: activators. actives 1.3% (n = 330,000). AID 504466; note: nearly all actives have a fitted effect of over 60% in size
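HEK293T cells expressing luciferase-tagged ELG1 were treated with compound or DMSO for 16 hr at 37°C. Luciferase activity was then read after 30 min with ONE-Glo at room temperature; rising signal flags genetic stress.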
Numbers stand for hits; i = inactive; ? = inconclusive; nt = no result given; [ ] = another dose, or the depositor's remark. Hits are enriched below; roughly 9.3% of the tested compounds scored in any of these assays. Calls come from the whole dose curve; as a rule, active = well fitted curve in the direction sought with a large enough effect; inconclusive = small, poorly fitted or top-dose-only effect, or another doubt; inactive = no such curve, though single readings can be large; an effect the other way counts as inactive or inconclusive.

SMILES | NPC1 promoter act | Rab9 prom act | FLuc modulator | SMN2 splice enh | ELG1 repair inh | ELG1 genotox
Cc1ccccc1CN1CCc2nc(Nc3ccc4c(c3)OCCO4)ncc2C1 | nt | nt | 13µM | nt | nt | nt
CC(C)(C)C1CCC(=NNc2nc3ccccc3[nH]2)CC1 (centres undefined) | i | i | 13µM | i | i | i
Oc1ccccc1CNc1ccc(Br)cn1 | ? | ? | 9.53µM | ? | ? | i
Cc1ccc(NC(=O)N2CCCc3ccccc32)cc1 | i | i | ? | nt | i | i
CCc1ccc(NC(=O)Nc2ccc3c(c2)CCC3)cc1 | ? | ? | i | nt | ? | ?
Cc1c2ccccc2c(C)c2c1ccc1ccccc12 | i | ? | 13µM | i | ? | 18µM
COc1ccc(CCNC(=O)Cc2ccc(NC3=NC4CS(=O)(=O)CC4S3)cc2)c(OC)c1 (centres undefined) | i | i | i | nt | i | i
COc1ccc(/C=N/Nc2nonc2N)cc1OC | i | i | ? | i | ? | i
Cc1ccc(N2CC(C(=O)N3CCCCCC3)CC2=O)cc1 (centres undefined) | i | i | i | nt | ? | i
Cc1ccc(Cl)cc1N1CCN(C(=O)C2CCN(c3nnc(-n4cccc4)s3)CC2)CC1 | i | i | i | i | 8.2µM | ?
O=C(c1ccc([N+](=O)[O-])o1)N1CCN(c2nc3ccc(F)cc3s2)CC1 | i | i | i | nt | ? | i
CN(C)S(=O)(=O)N1CCC(Oc2ccc(C(=O)N3C[C@H]4CC[C@H]3C4)cc2)CC1 | i | i | i | nt | 13µM | i
O=C(O)c1ccc(-c2ccc(/C=N/Nc3ccc([N+](=O)[O-])cc3)o2)cc1 | i | i | 17µM | nt | i | i
CCn1ccc2cc(S(=O)(=O)N3CCC(C(=O)NCc4ccc(OC)cc4)CC3)ccc21 | nt | nt | i | nt | nt | nt
Cc1ccc(-n2[nH]c(C)c(/C=N/Nc3ccc([N+](=O)[O-])cc3[N+](=O)[O-])c2=O)cc1 | i | i | 19µM | i | i | i
COc1cc(/C=N/NC(=O)c2cccc([N+](=O)[O-])c2)cc(OC)c1O | i | i | i | i | i | i
O=C(N/N=C/c1cc(Br)cc(Br)c1O)c1ccncc1 | i | i | i | i | ? | ?
CCN(CC)CCNC(=O)CN1C(=O)CSc2ccc(S(=O)(=O)N3CCOCC3)cc21 | nt | nt | i | nt | nt | nt
C=CCNc1ncnc2sc(SC)nc12 | i | i | i | nt | i | i
COc1cccc(C(=O)NC(=O)Nc2cc(C)on2)c1 | ? | 1.6µM | ? | 11µM | ? | ?
O=C(Nc1ccc(NC(=O)c2cc3ccccc3o2)cc1)c1ccco1 | i | i | i | nt | i | i
CC(=O)Nc1ccc(NC(=O)Nc2ccc(C)c(C)c2)cc1 | i | i | i | i | i | ?
COc1ccc(CCn2c3c(c(=O)[nH]c2=O)C(NC(=O)c2ccccc2)(C(F)(F)F)C(=O)N3)cc1OC (centres undefined) | nt | nt | i | i | nt | nt
CC(=O)Nc1ccc(NC(=O)c2cc(-c3ccc4c(c3)OCCO4)on2)cc1 | nt | nt | 0.34µM | nt | nt | nt
CSc1cccc(NC(=O)c2ccc3c(c2)CCCN3S(C)(=O)=O)c1 | nt | nt | 12µM | i | nt | nt
SMILES | NPC1 promoter act | Rab9 prom act | FLuc modulator | SMN2 splice enh | ELG1 repair inh | ELG1 genotox
COc1ccc(CNC(=O)c2cc(S(=O)(=O)N3CCCCC3)ccc2Cl)cc1OC | nt | nt | nt | nt | 6.5µM | i
Cc1cc(C(=O)C(=O)Nc2nnc(C(C)C)s2)c(C)n1-c1ccccc1 | nt | nt | i | nt | nt | nt
CCOC(=O)c1sc(-c2ccc(OC)cc2)cc1N | 2.2µM | 1.3µM | ? | nt | ? | ?
O=C(COc1ccc(Cl)cc1)N1CCCCCCC1 | i | i | i | nt | i | i
O=C(Cc1cccs1)NC1CC(=O)N(c2ccc(Cl)cc2)C1 (centres undefined) | nt | nt | i | nt | nt | nt
O=C(Nc1cc(Cl)ccc1O)c1cc(-c2ccco2)on1 | i | i | ? | nt | ? | 20.6µM
COc1ccc(-c2ccc3c(N)c(C(=O)Nc4cc(F)ccc4C)sc3n2)cc1 | nt | nt | ? | i | nt | nt
COc1cccc(/C=C/C(=O)Nc2ccc3[nH]c(=O)[nH]c3c2)c1 | i | i | 9.5µM | ? | i | i
COc1nc(N)nc2nc[nH]c12 | i | i | i | nt | i | i
O=S(=O)(c1ccc(SCc2cccc(Cl)c2)nc1)N1CCCC1 | i | i | i | nt | i | i
O=c1cc(-c2ccccc2)nc2c(-c3ccccc3)c(C(F)(F)F)[nH]n12 | i | i | ? | nt | ? | i
CC(C)(C)c1ccc(-n2ncc3c2CCCC3NC(=O)c2csnn2)cc1 (centres undefined) | i | i | i | nt | i | i
COc1ccc(Nc2nc(-c3ccc(OC)cc3)cs2)cc1 | 3.2µM | 1.6µM | ? | ? | ? | ?
N#C/C(=C\c1ccc(C(=O)O)cc1)c1ccccn1 | i | i | i | i | i | i
COc1cc(OC)cc(-n2nc(C(=O)N3CC(C)CC(C)C3)c3ccccc3c2=O)c1 (centres undefined) | i | i | i | i | 21µM | i
CC(=O)Oc1ccc(/C=C/c2nc3ccccc3c(=O)o2)cc1 | ? | ? | 0.43µM | nt | i | i
C/C(=N\NC(=O)CCC(=O)Nc1ccc(C)c(C)c1)C1CC1 | i | i | i | nt | i | i
O=C(COc1ccc2ccc(=O)oc2c1)Nc1c(Cl)cccc1C(F)(F)F | i | i | i | nt | i | i
O=C(CSc1nnc2scc(-c3ccccc3)n12)Nc1nsc(-c2ccccc2)n1 | i | i | i | i | 9.2µM | i
Cc1ccc(CN2CC(C(=O)N3CCN(S(=O)(=O)c4ccc(C(C)C)cc4)CC3)CC2=O)cc1 (centres undefined) | i | i | i | nt | 12µM | i
COc1ccc(CCn2c(=O)c3cccnc3n(CC(=O)Nc3ccc(C)cc3C)c2=O)cc1OC | nt | nt | i | i | nt | nt
COc1ccc(C(=O)N2CCc3ccccc32)cc1 | i | ? | ? | 11µM | ? | ?
Cc1ccc(O)c(/C=N/NC(=O)c2[nH]ncc2Br)c1 | ? | ? | 4.26µM | i[1.84 µM] | ? | 16.4µM
O=C1CS/C(=N/N=C/c2cccs2)N1Cc1ccc(F)cc1 | i | i | i | nt | 21µM | i
CCOc1ccc(N/C=C/C(=O)c2ccc(OC)cc2)cc1 | ? | ? | 1.2µM | nt | ? | i
CCN(CC)S(=O)(=O)c1cc(C(=O)Nc2ccc(Cl)cn2)ccc1C | 1.78µM | 1.58µM | 2.39µM | 1.58µM | ? | 1.84µM
Cc1ccc(NC(=S)N2CCSC2c2cccs2)cc1 (centres undefined) | i | i | 15.1µM | i | i | i
COc1ccc(CNC(=O)CN(C(=O)c2snc(C(N)=O)c2N)c2ccccc2F)cc1 | i | i | i | nt | i | i
COc1ccc(N2CCN(C(=O)Cn3nnc(-c4ccccc4N)n3)CC2)cc1 | i | i | i | i | i | i
COc1ccc2c(c1)cc1c(=O)n(CC(=O)NCc3ccco3)nc(C)n12 | nt | nt | i | i | nt | nt
